From ChEMBL document CHEMBL1961873, “Compounds: GSK PKIS; Assays: Nanosyn kinase panel” (2012)

Experiments:
[1] = biological target: T1, Tyrosine-protein kinase ITK/TSK (Homo sapiens) (UniProt Q08881); conditions: at 1 µM;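 further: values are mean percent inhibition of ITK from the GSK PKIS screen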
T1 sequence (whole entry): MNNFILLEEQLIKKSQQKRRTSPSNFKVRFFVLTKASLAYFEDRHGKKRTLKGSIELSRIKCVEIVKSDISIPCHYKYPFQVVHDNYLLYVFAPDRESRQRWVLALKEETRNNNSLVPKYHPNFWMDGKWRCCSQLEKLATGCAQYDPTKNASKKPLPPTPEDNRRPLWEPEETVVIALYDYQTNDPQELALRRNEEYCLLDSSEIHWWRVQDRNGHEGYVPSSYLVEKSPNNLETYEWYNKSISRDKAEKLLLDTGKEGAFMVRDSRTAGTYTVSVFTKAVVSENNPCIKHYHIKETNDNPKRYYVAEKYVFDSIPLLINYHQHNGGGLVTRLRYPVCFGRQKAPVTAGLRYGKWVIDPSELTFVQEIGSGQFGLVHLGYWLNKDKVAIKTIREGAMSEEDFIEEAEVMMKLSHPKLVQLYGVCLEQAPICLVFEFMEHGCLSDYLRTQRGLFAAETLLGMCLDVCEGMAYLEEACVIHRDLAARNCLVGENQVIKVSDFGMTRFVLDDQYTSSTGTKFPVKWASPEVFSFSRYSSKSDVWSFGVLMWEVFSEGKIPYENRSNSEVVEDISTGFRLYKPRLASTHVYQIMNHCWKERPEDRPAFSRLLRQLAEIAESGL

[2] = biological target: Tyrosine-protein kinase JAK1 (Homo sapiens) (UniProt P23458); conditions: at 0.1 µM
Tyrosine-protein kinase JAK1 (Homo sapiens), sequence (P23458 whole entry): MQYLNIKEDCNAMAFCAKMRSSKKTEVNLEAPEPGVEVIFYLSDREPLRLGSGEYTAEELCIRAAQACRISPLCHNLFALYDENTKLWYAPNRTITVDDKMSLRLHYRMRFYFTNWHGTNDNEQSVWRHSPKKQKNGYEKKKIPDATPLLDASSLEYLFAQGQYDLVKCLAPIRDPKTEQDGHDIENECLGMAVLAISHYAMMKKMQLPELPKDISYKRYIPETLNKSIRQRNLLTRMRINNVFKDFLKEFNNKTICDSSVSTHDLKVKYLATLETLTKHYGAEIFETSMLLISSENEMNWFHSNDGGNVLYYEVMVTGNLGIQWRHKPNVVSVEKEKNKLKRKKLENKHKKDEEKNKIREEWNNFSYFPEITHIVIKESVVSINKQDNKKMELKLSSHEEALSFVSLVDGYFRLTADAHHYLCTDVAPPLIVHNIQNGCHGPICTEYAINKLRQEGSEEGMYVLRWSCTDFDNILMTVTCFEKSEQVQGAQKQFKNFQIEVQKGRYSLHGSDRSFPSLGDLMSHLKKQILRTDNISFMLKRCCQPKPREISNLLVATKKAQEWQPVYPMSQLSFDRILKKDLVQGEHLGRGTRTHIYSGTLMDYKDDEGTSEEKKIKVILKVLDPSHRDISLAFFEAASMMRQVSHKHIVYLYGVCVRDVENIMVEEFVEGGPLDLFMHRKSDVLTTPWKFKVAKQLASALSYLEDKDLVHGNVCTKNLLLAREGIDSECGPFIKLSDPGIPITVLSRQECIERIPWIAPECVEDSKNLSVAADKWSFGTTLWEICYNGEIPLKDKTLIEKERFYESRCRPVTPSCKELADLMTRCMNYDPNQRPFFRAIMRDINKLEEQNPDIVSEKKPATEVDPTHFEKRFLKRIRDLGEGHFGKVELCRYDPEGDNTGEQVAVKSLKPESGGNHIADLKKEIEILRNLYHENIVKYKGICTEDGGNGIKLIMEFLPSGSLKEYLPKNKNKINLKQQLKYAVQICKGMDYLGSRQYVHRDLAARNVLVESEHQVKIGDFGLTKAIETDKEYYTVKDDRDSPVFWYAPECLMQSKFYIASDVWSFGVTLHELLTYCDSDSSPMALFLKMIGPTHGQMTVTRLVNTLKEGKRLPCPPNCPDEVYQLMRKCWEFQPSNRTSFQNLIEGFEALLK

[3] = biological target: Tyrosine-protein kinase JAK1 (Homo sapiens) (UniProt P23458); conditions: at 1 µM
[4] = biological target: Tyrosine-protein kinase JAK2 (Homo sapiens) (UniProt O60674); conditions: at 0.1 µM
Tyrosine-protein kinase JAK2 (Homo sapiens), sequence (O60674 whole entry): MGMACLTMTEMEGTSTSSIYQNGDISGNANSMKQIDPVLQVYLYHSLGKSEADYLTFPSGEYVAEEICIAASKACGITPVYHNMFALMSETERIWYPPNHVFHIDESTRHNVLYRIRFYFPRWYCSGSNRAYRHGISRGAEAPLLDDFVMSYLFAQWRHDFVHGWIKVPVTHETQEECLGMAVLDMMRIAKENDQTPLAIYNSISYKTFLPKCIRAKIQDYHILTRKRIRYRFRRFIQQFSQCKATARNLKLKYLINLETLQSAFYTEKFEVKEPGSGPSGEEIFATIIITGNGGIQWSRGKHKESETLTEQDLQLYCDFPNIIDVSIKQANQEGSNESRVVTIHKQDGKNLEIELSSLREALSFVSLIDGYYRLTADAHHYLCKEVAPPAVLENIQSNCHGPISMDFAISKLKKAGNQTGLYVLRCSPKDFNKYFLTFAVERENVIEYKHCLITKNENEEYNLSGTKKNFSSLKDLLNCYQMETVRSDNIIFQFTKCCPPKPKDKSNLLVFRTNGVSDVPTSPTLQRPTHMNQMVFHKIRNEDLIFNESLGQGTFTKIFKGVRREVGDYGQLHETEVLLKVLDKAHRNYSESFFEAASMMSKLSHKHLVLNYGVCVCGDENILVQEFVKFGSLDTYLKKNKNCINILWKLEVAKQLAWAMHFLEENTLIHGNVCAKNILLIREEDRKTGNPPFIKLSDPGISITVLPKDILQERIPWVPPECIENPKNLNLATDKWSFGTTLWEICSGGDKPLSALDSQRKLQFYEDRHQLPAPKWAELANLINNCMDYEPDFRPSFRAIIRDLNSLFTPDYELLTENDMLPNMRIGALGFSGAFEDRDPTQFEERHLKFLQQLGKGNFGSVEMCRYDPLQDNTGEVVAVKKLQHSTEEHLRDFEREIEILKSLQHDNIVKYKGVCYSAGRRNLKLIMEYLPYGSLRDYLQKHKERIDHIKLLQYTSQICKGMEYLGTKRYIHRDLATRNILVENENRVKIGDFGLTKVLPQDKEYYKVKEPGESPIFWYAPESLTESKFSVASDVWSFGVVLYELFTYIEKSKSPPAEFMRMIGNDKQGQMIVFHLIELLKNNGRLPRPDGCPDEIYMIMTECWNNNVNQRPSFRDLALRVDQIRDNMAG

[5] = biological target: Tyrosine-protein kinase JAK2 (Homo sapiens) (UniProt O60674); conditions: at 1 µM
[6] = biological target: T2, Tyrosine-protein kinase JAK3 (Homo sapiens) (UniProt P52333); conditions: at 0.1 µM
T2 sequence (whole entry): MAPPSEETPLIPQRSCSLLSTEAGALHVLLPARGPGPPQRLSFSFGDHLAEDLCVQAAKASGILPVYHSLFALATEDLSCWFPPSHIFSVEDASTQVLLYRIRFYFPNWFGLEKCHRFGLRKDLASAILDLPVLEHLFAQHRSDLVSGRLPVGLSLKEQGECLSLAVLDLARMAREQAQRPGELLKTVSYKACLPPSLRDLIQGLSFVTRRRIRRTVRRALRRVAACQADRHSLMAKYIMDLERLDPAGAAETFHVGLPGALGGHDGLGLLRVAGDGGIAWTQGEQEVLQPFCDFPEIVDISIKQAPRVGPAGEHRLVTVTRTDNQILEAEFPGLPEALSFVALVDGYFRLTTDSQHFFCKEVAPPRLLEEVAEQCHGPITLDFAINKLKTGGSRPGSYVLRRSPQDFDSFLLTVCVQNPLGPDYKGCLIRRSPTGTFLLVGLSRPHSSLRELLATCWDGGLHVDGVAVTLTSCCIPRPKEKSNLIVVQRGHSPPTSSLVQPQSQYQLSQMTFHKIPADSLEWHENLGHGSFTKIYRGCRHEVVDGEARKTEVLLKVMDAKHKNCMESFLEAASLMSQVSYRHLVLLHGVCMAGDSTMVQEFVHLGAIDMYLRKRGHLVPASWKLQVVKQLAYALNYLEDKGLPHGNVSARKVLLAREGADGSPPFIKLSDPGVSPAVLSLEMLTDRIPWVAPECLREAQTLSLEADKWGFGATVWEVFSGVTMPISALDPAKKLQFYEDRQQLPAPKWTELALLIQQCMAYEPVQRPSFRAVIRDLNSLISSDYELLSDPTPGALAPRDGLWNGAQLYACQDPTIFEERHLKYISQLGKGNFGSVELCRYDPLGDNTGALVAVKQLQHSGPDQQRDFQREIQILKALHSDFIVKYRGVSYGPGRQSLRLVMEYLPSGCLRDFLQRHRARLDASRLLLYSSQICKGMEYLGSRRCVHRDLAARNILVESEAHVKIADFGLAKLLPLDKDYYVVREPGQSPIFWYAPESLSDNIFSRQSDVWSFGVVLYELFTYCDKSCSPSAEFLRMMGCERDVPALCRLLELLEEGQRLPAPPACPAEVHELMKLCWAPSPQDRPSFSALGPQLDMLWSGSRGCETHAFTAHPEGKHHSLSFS

[7] = biological target: T2, Tyrosine-protein kinase JAK3 (Homo sapiens); conditions: at 1 µM
[8] = biological target: Vascular endothelial growth factor receptor 2 (Homo sapiens) (UniProt P35968); conditions: at 0.1 µM
[9] = biological target: Vascular endothelial growth factor receptor 2 (Homo sapiens) (UniProt P35968); conditions: at 1 µM
[10] = biological target: Mast/stem cell growth factor receptor Kit (Homo sapiens) (UniProt P10721); conditions: at 0.1 µM
Mast/stem cell growth factor receptor Kit (Homo sapiens), sequence (P10721 whole entry): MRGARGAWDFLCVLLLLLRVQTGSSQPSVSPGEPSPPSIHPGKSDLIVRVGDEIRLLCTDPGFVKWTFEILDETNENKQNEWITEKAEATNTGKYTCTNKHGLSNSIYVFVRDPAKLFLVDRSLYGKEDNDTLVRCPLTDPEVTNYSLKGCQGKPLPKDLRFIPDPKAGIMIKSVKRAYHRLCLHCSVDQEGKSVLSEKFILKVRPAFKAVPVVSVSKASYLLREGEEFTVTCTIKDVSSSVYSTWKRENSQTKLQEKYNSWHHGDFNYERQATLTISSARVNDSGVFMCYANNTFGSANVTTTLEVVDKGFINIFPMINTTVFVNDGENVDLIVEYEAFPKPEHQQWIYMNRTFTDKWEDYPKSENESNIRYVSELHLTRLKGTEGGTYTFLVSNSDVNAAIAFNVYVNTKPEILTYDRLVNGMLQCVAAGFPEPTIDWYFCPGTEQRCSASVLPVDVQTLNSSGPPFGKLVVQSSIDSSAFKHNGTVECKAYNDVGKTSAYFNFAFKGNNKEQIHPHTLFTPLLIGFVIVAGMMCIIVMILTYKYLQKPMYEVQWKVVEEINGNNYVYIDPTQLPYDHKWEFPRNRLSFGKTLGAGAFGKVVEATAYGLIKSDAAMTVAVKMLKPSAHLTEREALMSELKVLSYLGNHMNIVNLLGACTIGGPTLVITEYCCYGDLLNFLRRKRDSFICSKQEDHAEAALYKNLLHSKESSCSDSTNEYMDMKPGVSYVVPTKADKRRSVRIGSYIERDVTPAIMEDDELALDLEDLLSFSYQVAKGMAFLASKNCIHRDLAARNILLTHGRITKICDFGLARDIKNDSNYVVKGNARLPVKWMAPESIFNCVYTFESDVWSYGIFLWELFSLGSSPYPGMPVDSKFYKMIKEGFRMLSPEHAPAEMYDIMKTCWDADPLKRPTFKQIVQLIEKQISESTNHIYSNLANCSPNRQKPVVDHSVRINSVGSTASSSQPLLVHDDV

[11] = biological target: Mast/stem cell growth factor receptor Kit (Homo sapiens) (UniProt P10721); conditions: at 1 µM
[12] = tested on: Mast/stem cell growth factor receptor Kit (Homo sapiens), P10721 [D816V]; conditions: at 0.1 µM
Mast/stem cell growth factor receptor Kit (Homo sapiens), P10721 [D816V], sequence (P10721 whole entry D816V): as the sequence (P10721 whole entry) above, with D816V counted along it

[13] = tested on: Mast/stem cell growth factor receptor Kit (Homo sapiens), P10721 [D816V]; conditions: at 1 µM
[14] = tested on: Mast/stem cell growth factor receptor Kit (Homo sapiens), P10721 [T670I]; conditions: at 0.1 µM
Mast/stem cell growth factor receptor Kit (Homo sapiens), P10721 [T670I], sequence (P10721 whole entry T670I): as the sequence (P10721 whole entry) above, with T670I counted along it

[15] = tested on: Mast/stem cell growth factor receptor Kit (Homo sapiens), P10721 [T670I]; conditions: at 1 µM
[16] = tested on: Mast/stem cell growth factor receptor Kit (Homo sapiens), P10721 [V560G]; conditions: at 0.1 µM
Mast/stem cell growth factor receptor Kit (Homo sapiens), P10721 [V560G], sequence (P10721 whole entry V560G): as the sequence (P10721 whole entry) above, with V560G counted along it

[17] = tested on: Mast/stem cell growth factor receptor Kit (Homo sapiens), P10721 [V560G]; conditions: at 1 µM
[18] = biological target: Tyrosine-protein kinase Lck (Homo sapiens) (UniProt P06239); conditions: at 0.1 µM
Tyrosine-protein kinase Lck (Homo sapiens), sequence (P06239 2-509 limits assumed): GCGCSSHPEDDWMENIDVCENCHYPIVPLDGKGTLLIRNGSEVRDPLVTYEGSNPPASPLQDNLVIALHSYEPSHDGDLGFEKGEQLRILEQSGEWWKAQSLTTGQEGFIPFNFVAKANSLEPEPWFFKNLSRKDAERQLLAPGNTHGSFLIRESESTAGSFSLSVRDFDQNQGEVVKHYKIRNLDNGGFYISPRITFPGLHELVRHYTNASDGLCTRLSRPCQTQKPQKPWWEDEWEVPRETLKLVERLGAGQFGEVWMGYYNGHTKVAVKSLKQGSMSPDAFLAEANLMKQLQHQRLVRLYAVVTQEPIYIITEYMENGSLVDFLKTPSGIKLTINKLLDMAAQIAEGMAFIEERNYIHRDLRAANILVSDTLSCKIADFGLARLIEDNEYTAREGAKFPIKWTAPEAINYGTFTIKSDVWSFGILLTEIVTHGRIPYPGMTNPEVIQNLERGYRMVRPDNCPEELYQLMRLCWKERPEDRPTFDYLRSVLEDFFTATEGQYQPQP

[19] = biological target: Tyrosine-protein kinase Lck (Homo sapiens) (UniProt P06239); conditions: at 1 µM
[20] = biological target: Leukocyte tyrosine kinase receptor (Homo sapiens) (UniProt P29376); conditions: at 0.1 µM
Leukocyte tyrosine kinase receptor (Homo sapiens), sequence (P29376 whole entry): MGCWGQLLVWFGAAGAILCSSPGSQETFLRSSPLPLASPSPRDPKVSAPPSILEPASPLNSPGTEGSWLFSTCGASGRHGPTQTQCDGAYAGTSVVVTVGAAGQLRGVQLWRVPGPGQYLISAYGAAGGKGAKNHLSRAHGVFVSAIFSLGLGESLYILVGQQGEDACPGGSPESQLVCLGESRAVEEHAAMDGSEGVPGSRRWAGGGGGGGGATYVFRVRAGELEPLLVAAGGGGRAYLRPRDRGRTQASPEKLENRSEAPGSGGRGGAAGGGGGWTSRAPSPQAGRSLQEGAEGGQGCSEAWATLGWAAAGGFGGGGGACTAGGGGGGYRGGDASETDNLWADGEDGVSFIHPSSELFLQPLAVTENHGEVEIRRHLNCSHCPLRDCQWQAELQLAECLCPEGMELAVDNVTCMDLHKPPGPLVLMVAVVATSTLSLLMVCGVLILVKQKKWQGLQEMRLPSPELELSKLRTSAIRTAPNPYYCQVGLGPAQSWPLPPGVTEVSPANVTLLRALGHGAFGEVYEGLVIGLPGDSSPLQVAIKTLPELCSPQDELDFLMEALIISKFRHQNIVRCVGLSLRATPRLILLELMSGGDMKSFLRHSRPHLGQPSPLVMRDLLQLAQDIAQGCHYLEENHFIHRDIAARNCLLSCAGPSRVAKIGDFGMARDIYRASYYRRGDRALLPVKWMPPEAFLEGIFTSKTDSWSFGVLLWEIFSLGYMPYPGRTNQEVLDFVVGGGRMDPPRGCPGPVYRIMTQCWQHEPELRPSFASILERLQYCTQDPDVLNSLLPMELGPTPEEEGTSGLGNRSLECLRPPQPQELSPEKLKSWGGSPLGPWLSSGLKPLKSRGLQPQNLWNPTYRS

Compound: CCS(=O)(=O)c1ccc(OC)c(Nc2ncc(-c3cccc(C(C)=O)c3)o2)c1
- inhibition [1]: 2.71%
- inhibition [2]: 0.61%
- inhibition [3]: 6.56%
- inhibition [4]: 0.16%
- inhibition [5]: 1.8%
- inhibition [6]: -1.13%
- inhibition [7]: 1.72%
- inhibition [8]: 16.4%
- inhibition [9]: 58.9%
- inhibition [10]: 19.7%
- inhibition [11]: 71.4%
- inhibition [12]: 5.74%
- inhibition [13]: 12.1%
- inhibition [14]: -0.79%
- inhibition [15]: 10.7%
- inhibition [16]: 3.47%
- inhibition [17]: 13%
- inhibition [18]: 2.7%
- inhibition [19]: 25.4%
- inhibition [20]: 2.87%

Compound: CC(C)c1ccc(-c2cc(-c3c[nH]nc3-c3ccccn3)ccn2)cc1
- inhibition [1]: 1.69%
- inhibition [2]: -1.37%
- inhibition [3]: 1.1%
- inhibition [4]: 0.74%
- inhibition [5]: 0.23%
- inhibition [6]: 0.23%
- inhibition [7]: 0.8%
- inhibition [8]: 9.43%
- inhibition [9]: 32.4%
- inhibition [10]: 0.6%
- inhibition [11]: 2.85%
- inhibition [12]: 0.06%
- inhibition [13]: 3.83%
- inhibition [14]: 1.04%
- inhibition [15]: 1.23%
- inhibition [16]: -0.59%
- inhibition [17]: 3.5%
- inhibition [18]: 1.31%
- inhibition [19]: -0.13%
- inhibition [20]: 1.24%

Compound: O=C(Nc1n[nH]c2nnc(-c3cccnc3)cc12)C1CC1
- inhibition [1]: 2.49%
- inhibition [2]: 1.49%
- inhibition [3]: 2.85%
- inhibition [4]: -0.35%
- inhibition [5]: 0.3%
- inhibition [6]: -0.15%
- inhibition [7]: 0.02%
- inhibition [8]: -0.85%
- inhibition [9]: 2.5%
- inhibition [10]: 1.26%
- inhibition [11]: 2.59%
- inhibition [12]: -1.93%
- inhibition [13]: 1.15%
- inhibition [14]: -0.12%
- inhibition [15]: 0.35%
- inhibition [16]: 2.26%
- inhibition [17]: 1.71%
- inhibition [18]: 1.03%
- inhibition [19]: 3.69%
- inhibition [20]: 1.26%

Compound: COC(=O)Nc1nc2cc(Oc3ccc(NC(=O)Nc4ccccc4)cc3)ccc2[nH]1
- inhibition [1]: 1.86%
- inhibition [2]: 3.81%
- inhibition [3]: 9.99%
- inhibition [4]: 0.07%
- inhibition [5]: 1.12%
- inhibition [6]: -1.68%
- inhibition [7]: -0.28%
- inhibition [8]: 4.55%
- inhibition [9]: 7.27%
- inhibition [10]: 29.2%
- inhibition [11]: 68%
- inhibition [12]: 2.82%
- inhibition [13]: 12%
- inhibition [14]: 4.22%
- inhibition [15]: 8.76%
- inhibition [16]: 25.3%
- inhibition [17]: 67.9%
- inhibition [18]: 2.87%
- inhibition [19]: 4.96%
- inhibition [20]: 2.55%

Compound: CC1=C(C(=O)Nc2ccc3[nH]nc(C)c3c2)C(c2ccc(C(F)(F)F)cc2)CC(=O)N1 (stereo not given)
- inhibition [1]: 7.86%
- inhibition [2]: 38.5%
- inhibition [3]: 70.7%
- inhibition [4]: 31.1%
- inhibition [5]: 82.4%
- inhibition [6]: 15.6%
- inhibition [7]: 68.8%
- inhibition [8]: 5.36%
- inhibition [9]: 11%
- inhibition [10]: 2.41%
- inhibition [11]: 2.22%
- inhibition [12]: 5.34%
- inhibition [13]: 1.99%
- inhibition [14]: -0.21%
- inhibition [15]: 1.75%
- inhibition [16]: 0.71%
- inhibition [17]: -0.03%
- inhibition [18]: 5.93%
- inhibition [19]: 18.8%
- inhibition [20]: 1.5%

Compound: COc1ccc(Nc2ncc(-c3ccccc3)o2)cc1OC
- inhibition [1]: 3.7%
- inhibition [2]: 0.7%
- inhibition [3]: 7.81%
- inhibition [4]: 1.09%
- inhibition [5]: 3.43%
- inhibition [6]: 0.88%
- inhibition [7]: 10.7%
- inhibition [8]: 10.6%
- inhibition [9]: 44.2%
- inhibition [10]: 79.1%
- inhibition [11]: 95.9%
- inhibition [12]: -0.42%
- inhibition [13]: 1.76%
- inhibition [14]: 46.1%
- inhibition [15]: 90.3%
- inhibition [16]: 45.7%
- inhibition [17]: 84.8%
- inhibition [18]: 2.31%
- inhibition [19]: 21.2%
- inhibition [20]: 1.44%

Compound: CS(=O)(=O)CCNCc1ccc(-c2ccc3ncnc(Nc4ccc(OCc5cccc(C(F)(F)F)c5)cc4)c3c2)o1
- inhibition [1]: 1.4%
- inhibition [2]: 1.68%
- inhibition [3]: 1.38%
- inhibition [4]: 4.27%
- inhibition [5]: 3.35%
- inhibition [6]: -1.49%
- inhibition [7]: 0.32%
- inhibition [8]: 5.19%
- inhibition [9]: 11%
- inhibition [10]: 4.53%
- inhibition [11]: 11.4%
- inhibition [12]: 2.25%
- inhibition [13]: 0.02%
- inhibition [14]: 5.03%
- inhibition [15]: 5.44%
- inhibition [16]: -4.38%
- inhibition [17]: -2.24%
- inhibition [18]: 3.86%
- inhibition [19]: 7.98%
- inhibition [20]: 5.96%
